Rows were chosen to be rich in hits. Some 2.6% of all compounds tested hit in one or more screens of this group.
Cruzain Triton – qHTS Assay for Promiscuous and Specific Inhibitors of Cruzain (with detergent) | Cruzipain (Trypanosoma cruzi), P25779 | purified cruzain, Z-FR-AMC fluorescence, 0.01% Triton | Potency, µM, actives largely listed as inhibitors | actives 0.43% (n = 200,000); further: nearly all actives have a fitted effect of over 40% in size
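Read-out: AMC fluorescence (360 nm excitation, 450 nm emission), four reads over 2 min, first-to-third difference used. Conditions: cruzain 1.5 nM, Z-FR-AMC 2 uM, pH 5.5 acetate, 5 mM DTT, 0.01% Triton X-100.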
Cruzain inh noDet – qHTS Assay for Promiscuous and Specific Inhibitors of Cruzain (without detergent); Cruzipain (Trypanosoma cruzi), P25779; purified cruzain, Z-FR-AMC fluorescence, no detergent; Potency, µM, hits mostly inhibitors; actives 2.3% (n = 200,000); further: nearly all actives have a fitted effect of over 40% in size
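Detergent-free condition (0.00005% Triton X-100) in acetate buffer pH 5.5 with DTT. 1.5 nM enzyme and compound were pre-mixed 15 min, then 2 uM Z-FR-AMC substrate added; reaction progress from fluorescence change between first and third reads (60 s).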
Papain inh – qHTS Assay for Inhibitors of Papain: Counterscreen for Cruzain Assay | shares compounds with Cruzain Triton | purified papain, Z-FR-AMC fluorescence cleavage | Potency, µM, most hits filed as inhibitors | actives 41% (n = 410) | AID 2161, 2009; further: nearly all actives have a fitted effect of over 35% in size
Target sequence (P00784 whole entry, looked up): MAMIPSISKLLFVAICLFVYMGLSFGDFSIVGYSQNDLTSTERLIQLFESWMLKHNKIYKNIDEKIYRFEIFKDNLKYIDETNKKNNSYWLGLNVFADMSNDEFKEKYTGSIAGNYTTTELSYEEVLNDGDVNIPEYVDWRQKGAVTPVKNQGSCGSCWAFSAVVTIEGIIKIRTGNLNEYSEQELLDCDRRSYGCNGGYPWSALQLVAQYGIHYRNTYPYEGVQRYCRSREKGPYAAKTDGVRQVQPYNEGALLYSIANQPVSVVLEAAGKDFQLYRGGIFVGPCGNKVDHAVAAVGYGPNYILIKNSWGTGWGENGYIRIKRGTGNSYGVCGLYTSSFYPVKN
Numbers stand for hits; - = inactive; ? = inconclusive; . = no result shown. The call rests on the fitted dose curve; in most records, active means well fitted curve in the direction sought with a large enough effect; inconclusive means small, poorly fitted or top-dose-only effect, or another doubt; inactive means no such curve, though single readings can be large; an effect the other way counts as inactive or inconclusive.

SMILES	Cruzain Triton	Cruzain inh noDet	others
COc1ccccc1NC(=O)C(=O)N/N=C(\C)CC(=O)Nc1ccc(OCc2ccccc2)cc1	-	-
CCOc1nc(C#N)nc(N2CCCCC2)n1	0.562µM	0.501µM	Papain inh=2.24µM
COc1ccc(/C=N/Nc2nnc(-c3ccccc3)c(=O)[nH]2)cc1	-	-
N#C/C(=C\c1ccc(-c2ccccc2)o1)C(=O)Nn1cnnc1	-	-
CCOc1ccc(CN2C(=O)c3ccccc3Sc3ccc(C(=O)NCc4ccc5c(c4)OCO5)cc32)cc1	-	10µM	Papain inh=-
O=C1/C(=C/c2ccc([N+](=O)[O-])cc2)C=C(c2ccccc2)N1c1ccc(O)cc1	-	?
CCCn1c(SCC(=O)N2CC(=O)Nc3ccccc32)nc2ccccc21	12.6µM	-	Papain inh=-
CN(C)c1nc(N)nc(Nc2ccccc2C#N)n1	-	-
Cc1ccc(NC(=O)Cn2nnc(C(=O)NCc3cccs3)c2N)cc1	-	?
O=C(CNC(=O)c1ccccc1)N[C@H](C(=O)Nc1cc(C(F)(F)F)ccc1Cl)c1ccccc1	.	.	Papain inh=-
Cc1ccc(NC(=O)Cn2c(=O)n(Cc3ccc4c(c3)OCO4)c(=O)c3oc4ccccc4c32)cc1C	-	-
CCCCNC(=O)c1ccc2nc(-c3cccs3)c(-c3cccs3)nc2c1	.	.	Papain inh=-
CC1=CC(=NOC(=O)/C=C/c2ccccc2)C=C(C)C1=O	2.24µM	2.51µM	Papain inh=10µM
COc1ccc2c(c1)cc1c(=O)n(CC(=O)NCc3ccco3)nc(C)n12	-	-
Cc1cccc(OCCCn2c(CCNC(=O)C3CCCCC3)nc3ccccc32)c1	2µM	-	Papain inh=16µM
COc1ccc(N2CCN(C(=O)CSc3nnc4c5cc(C)ccc5n(C)c4n3)CC2)cc1	-	?
CCOC(=O)c1ccc(Nc2nc3nonc3nc2Nc2cccc(C)c2C)cc1	-	-
Cc1cccc(C)c1NC(=O)Cn1cnc2c(=O)n(C)c(=O)n(C)c21	-	-
COc1cc2c(cc1NC(=O)COC(=O)[C@@H](NS(=O)(=O)c1ccccc1)C(C)C)oc1ccccc12	-	?
CCCCC[C@H](O)/C=C/[C@@H]1[C@@H](C/C=C\CCCC(=O)O)[C@@H](O)C[C@H]1O	-	?
Cc1cccc2sc(NNC(=O)c3ccc(S(=O)(=O)N4CCCC(C)C4)cc3)nc12 (stereo not drawn)	-	-
Cc1nc(Nc2cccc(C(F)(F)F)c2)nc2c1C(=O)CC(C)C2 (stereo not drawn)	-	16µM
Cc1cc(OCCn2c(CCNC(=O)C3CCCCC3)nc3ccccc32)ccc1Cl	2.5µM	-	Papain inh=-
N#CCc1c(C#N)c(N)nc(N2CCN(Cc3ccc4c(c3)OCO4)CC2)c1C#N	-	-
CC1(C)CC(=O)c2cc(NC(=O)c3ccccc3)c(=O)oc2C1	-	-
SMILES	Cruzain Triton	Cruzain inh noDet	others
O=C1OCCN1C(=O)[C@H]1[C@H](c2ccc(F)cc2)C(c2ccc(F)cc2)=NN1c1ccccc1	-	?
CCOc1ccc(N(C(=O)c2ccc(OC)cc2)S(=O)(=O)c2ccc3c(c2)n(C)c(=O)n3C)cc1	-	?
CN1C[C@@H](CO)C=C2c3cccc4[nH]cc(c34)CC21 (stereo partly drawn)	-	40µM
O=[N+]([O-])c1ccc(N/N=C/c2c[nH]c3ccccc23)c(S(=O)(=O)Nc2ccc(Cl)cc2)c1	-	?
Cc1cc(NC(=O)Cc2cccs2)no1	-	-	Papain inh=-
Cc1oc(=O)c(NC(=O)c2ccc(Cl)cc2)cc1C(=O)c1ccccc1	2.5µM	2µM	Papain inh=-
CCN(CC)c1ccc(/C=N/NS(=O)(=O)c2ccc(C)c([N+](=O)[O-])c2)cc1	-	-
O=C(c1ccc2c(c1)N(Cc1cccc(Cl)c1)C(=O)c1ccccc1S2(=O)=O)N1CCN(Cc2ccccc2)CC1	-	-
CCOc1ccc(NC(=O)CC2C(=O)N(c3ccccc3)C(=O)N2CCc2sccc2C)cc1 (stereo not drawn)	-	-
COCCCn1c(-c2ccco2)nc2ccccc2c1=O	-	-
CCCCCCCc1cc2c(cn1)C(=O)C(C)(OC(C)=O)C(O)=C2Cl (stereo not drawn)	-	-
CC(C)(C)c1ccc(-c2nc(SCC(=O)Nc3ccc(Cl)cc3)[nH]c(=O)c2C#N)cc1	16µM	-	Papain inh=10µM
Cc1cc(C)cc(OCCCn2c(CCNC(=O)C3CCCCC3)nc3ccccc32)c1	2µM	-	Papain inh=25µM
CCc1ccccc1NC(=O)Cn1nnc(C(=O)NCc2cccs2)c1N	-	20µM
COC(=O)Sc1nc(N2CCOCC2)c2c(c1C#N)CC(C)(C)OC2	10µM	16µM	Papain inh=16µM
Cc1cccc(C)c1OCCn1c(CCNC(=O)C2CCCCC2)nc2ccccc21	3.5µM	-	Papain inh=-
N#Cc1nc(N2CCCCC2)nc(N(c2ccccc2)c2ccccc2)n1	.	.	Papain inh=2.8µM
Cc1cc(C)c2c(CC(=O)Nc3ccc(S(=O)(=O)Nc4ncccn4)cc3)coc2c1	-	?
CSc1ccc(CCNC(=O)c2ccc(-c3nc(COc4ccc(C)cc4)c(C)o3)cc2)cc1	-	-
Cc1ccc(CNC(=O)C(C)n2nc(C)c3sc4ccccc4c3c2=O)cc1 (stereo not drawn)	-	4µM
CC[C@@H](C)[C@H](NC(=O)OC(C)(C)C)c1nnc(S(=O)(=O)Cc2cc(C)ccc2C)o1	8.9µM	16µM	Papain inh=16µM
CC(=O)N1CCc2cc(S(=O)(=O)NC(CC(C)C)C(=O)NCCc3ccc(C)cc3)ccc21 (stereo not drawn)	-	-
Cc1ccc(NC(=O)CCc2c(C)nc3ncnn3c2C)cc1Cl	-	-
O=C1OCCN1C(=O)[C@H]1[C@H](c2ccc(Cl)cc2)C(c2ccc(F)cc2)=NN1c1ccccc1	-	?
CCOC(=O)CSc1nc2ccccc2n1CC(=O)N(C(C)C)C(C)C	-	-
SMILES	Cruzain Triton	Cruzain inh noDet	others
COc1nc(C#N)nc(N2CCCC2)n1	.	.	Papain inh=3.98µM
Cc1ccc(Cn2c(CCNC(=O)c3cccc(C)c3)nc3ccccc32)cc1	5µM	-	Papain inh=-
O=C(NC(=O)c1cccc(F)c1)Nc1ccc(-c2cc(C(F)(F)F)nn2-c2ccccc2)cc1	-	-
Cc1cccc(CNC(=O)c2ccc3c(c2)c(C)c(C)n3Cc2ccccc2)c1	-	?
O=C(NCCc1c[nH]c2ccccc12)C(=O)NCC1OCCCN1S(=O)(=O)c1ccccc1 (stereo not drawn)	-	25.1µM
CN1CCC2(CCN3CCc4c(oc5ccccc45)C3C2)N(C)C1=O (stereo not drawn)	-	-
COc1cc2nc(NC(=O)c3ccc(S(=O)(=O)N4CCc5ccccc54)cc3)sc2cc1OC	-	-
CCOC(=O)c1c(C)[nH]c(C)c1S(=O)(=O)N1CCC(C(=O)N2CCN(c3ccccc3)CC2)CC1	-	?
CNC(=O)C1CCC(Cn2c(=O)c3sccc3n(CC(=O)Nc3ccc(C)c(C)c3)c2=O)CC1 (stereo not drawn)	-	?
O=C1/C(=C/c2cccs2)SC(=S)N1c1ccccc1	-	?
COc1cc(NC(=O)CN(c2ccc(C)cc2)S(=O)(=O)c2cccc3nonc23)cc(OC)c1	-	?
COc1ccccc1OCCn1c(NC(=O)c2ccc(Cl)cc2)nc2ccccc21	-	-
COc1nc(C#N)nc(N(C)C)n1	10µM	13µM	Papain inh=16µM

Source: PubChem BioAssay
